Growth inhibition data for 40 molecules are collected here from PubChem BioAssay (NCI).

Molecules are shown by their SMILES. This is part of a sample that, as a whole, favours compounds with a hit. Of some 79,000 tested, about 15% had one in any assay. Calls of active or inactive are those of the source. Cut-off read from the data, not from the text of the source: active = growth inhibition above about 70%; inactive = the rest.

A short description of this experiment: NCI Yeast Anticancer Drug Screen. Data for the cln2 rad14 strain (AID 165).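 Note: 0% = growth equal to vehicle treated cultures.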 Particulars: S. cerevisiae cln2 rad14 strain, at 50.0 µM, stronger effect = higher value. Here is the method: Growth inhibition of yeast strains with defined genetic alterations is measured as a screen for potential anti-cancer activity. Selected strains with alterations in DNA damage repair or cell cycle control were exposed to compounds and growth inhibition was measured relative to vehicle treated controls. The strain used in this assay is cln2 rad14
For `N#C[C@H](c1nc2ccccc2[nH]1)c1nc2ccccc2nc1Cl`, the growth inhibition is 12.8% (inactive).

Turning to `CC(=O)Nc1c([N+](=O)[O-])cc(C2CCCCC2)cc1[N+](=O)[O-]`, the growth inhibition was -34.5% (inactive).

For the molecule `CCOC(=O)NC1C2CC3C(C2)C31` (stereo not given), the growth inhibition was -20.6% (inactive).

In the case of `O=C1CN(c2ccccc2)C(=O)CN1/N=C/c1ccc(O)c(O)c1`, the growth inhibition is 12.7% (inactive).

`CCN(CC)CCOC(NC(C)=O)(c1ccccc1)c1ccccc1`: the growth inhibition was 1.55% (inactive).

For the molecule `CCN1c2ccccc2CC(C#N)(CCN(C)C)c2ccccc21` (stereo not given), the growth inhibition was -10.8% (inactive).

With `CCCCCCCCCCCCCC(=O)Cl`, the growth inhibition was -39.9% (inactive).

In the case of `O=C(OCC1OC(OC(=O)c2ccccc2)C(O)C1OC(=O)c1ccccc1)c1ccccc1` (stereo not given), the growth inhibition was 38.2% (inactive).

For `COc1ccc2cc1Oc1ccc(cc1)CC1=NCCc3cc(OC)c(OC)c(c31)Oc1cc3c(cc1OC)CCN(C)C3C2` (stereo not given), the growth inhibition is 4.5% (inactive).

Turning to `C=C(Br)CNC(=O)Nc1ccccn1`, the growth inhibition was -4.15% (inactive).

On to `CC(=O)/C(=C\c1ccccc1F)C(=O)CCN(C)C`, for which the growth inhibition was 12.2% (inactive).

With `Cc1cc(C)c(NC(=O)Nc2cccc(Cl)c2)c(C)c1`, the growth inhibition was -4% (inactive).

For the molecule `O=C1CN(Cc2ccccc2)CCO1`, the growth inhibition was 0.9% (inactive).

For the molecule `CCNC(=O)Oc1cccc(NC(=O)CC)c1`, the growth inhibition is -14.2% (inactive).

For `CC(=O)NOCC1NC(=O)C(CONC(C)=O)NC1=O` (stereo not given), the growth inhibition is -3.4% (inactive).

For the molecule `CCOC(=O)C(O)C(O)C(O)C(O)C(=O)OCC` (stereo not given), the growth inhibition was -2.35% (inactive).

Take `O=C(O)CCSc1ccccc1`: the growth inhibition is -73% (inactive).

For the molecule `CCCCCCCCCC1(C(=O)OCC)OC1(C)C` (stereo not given), the growth inhibition is 10.5% (inactive).

As to `Nc1ccc(C(=O)NN2C(=O)C(Cl)C2c2ccccc2Cl)cc1` (stereo not given), the growth inhibition is 38.8% (inactive).

Take `CC(C)/C(Cl)=N\OC(NC(=O)P(=O)(c1ccccc1)c1ccccc1)(C(F)(F)F)C(F)(F)F`: the growth inhibition is 65.5% (inactive).

As for `CC1CC2C3(C1)CC(C(=O)OC3=O)C2(C)C` (stereo not given), the growth inhibition was -37.4% (inactive).

For the molecule `O=C(O)c1[nH]c(=O)[nH]c(=O)c1C(=O)O`, the growth inhibition is 18.8% (inactive).

Turning to `[O-]c1csc2n(-c3ccccc3)c3ccccc3[n+]12`, the growth inhibition was 28.4% (inactive).

With `c1csc(-c2cc(-c3cccs3)c(-c3ccsc3)s2)c1`, the growth inhibition was -26.2% (inactive).

On to `COc1nc(SC)nc2[nH]ccc12`, for which the growth inhibition was -6.6% (inactive).

For `COc1ccc(C(CC(=O)O)CC(=O)O)cc1[N+](=O)[O-]`, the growth inhibition was -6.2% (inactive).

As for `CC1=NNC(=O)CC1C(O)c1ccccc1` (stereo not given), the growth inhibition is 3% (inactive).

For the molecule `CN1CCCc2cccc(NC(=O)C3CCCNC3=O)c21` (stereo not given), the growth inhibition was -32.8% (inactive).

For `COC(=O)c1cc(C(=O)c2ccccc2)cc2c1c(=O)[nH]c1ccccc12`, the growth inhibition was -5.7% (inactive).

With `COC(=O)C1C2CC3C(OC(=O)C31)C2OC(=O)[C@](OC)(c1ccccc1)C(F)(F)F` (stereo not given in full), the growth inhibition is -25.4% (inactive).

With `N#Cc1nc(CC(=O)c2ccccc2Cl)c(CC(=O)c2ccccc2Cl)nc1C#N`, the growth inhibition is 25.4% (inactive).

As for `CC(C)OC(=S)Nc1ccc(Cl)c(COC(C)(C)C)c1`, the growth inhibition is 7.6% (inactive).

On to `NC(=S)N/N=C1/CC(=O)N(c2ccccc2)C1c1ccccc1` (stereo not given), for which the growth inhibition is -2.8% (inactive).

`Cc1cnc2c(N)nc(-c3ccccc3)nc2n1`: the growth inhibition was -39.4% (inactive).

Turning to `COC1(c2ccccc2)OC(=O)C(C)(C)c2ccccc21` (stereo not given), the growth inhibition is 22.1% (inactive).

Consider `O=C1NC(N(Cc2ccccc2)Cc2ccccc2)=NC1(c1ccccc1)c1ccccc1`, for which the growth inhibition is 7.45% (inactive).

On to `O=c1[nH][nH]c(=O)c2[nH]cnc12`, for which the growth inhibition is -62.6% (inactive).

On to `C=COC(=O)N1CCCCC1`, for which the growth inhibition is -13.7% (inactive).

Regarding `CC1(C)CSC(C)(C)C(=O)N1`, the growth inhibition was -6.85% (inactive).

As for `S=c1nc[nH]c2c1ncn2C1CCCC1`, the growth inhibition was -14.9% (inactive).
